HCV inhibitor: inhibitors of hepatitis C virus infection; Huh7.5.1 HCVcc-Cre infection, luciferase reporter, 44 h; Potency, µM (doses to about 41.8 µM), for inactives: top-dose activity change, negative = inhibition, actives largely listed as inhibitors; 3.4% of 340,000 active; active = well fitted inhibition curve with a large enough effect; inconclusive = small, poorly fitted or top-dose-only effect, or another doubt; inactive = no such curve, though single readings can be large or run the other way; note: potency is the fitted concentration of half-maximal effect
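1,000 cells/well; 4 h culture; + compound; + HCVcc-Cre (~0.5 moi); 44 h; luciferase substrate, RT 15 min; read 15 sec.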
FMDV antiviral: blocks foot and mouth disease virus. Potency, µM (highest dose often 57.9 µM), for inactives: at the top dose activity change, negative = inhibition, hits mostly inhibitors. FMDV antiviral cell-based qHTS. 1.2% of 410,000 active; calls by dose curve; tested in HEK293T cells; note: read-out not given here; potency is the fitted concentration of half-maximal effect; nearly all actives have a fitted effect of over 45% in size
MARV entry inh: Marburg virus entry inhibition; Marburg virus pseudotyped entry inhibition, cell reporter; Potency, µM (doses to about 37.8 µM), for inactives: top-dose activity change, negative = inhibition, actives largely listed as inhibitors; 1.8% of 300,000 active; AID 540276; calls by dose curve; tested in HEK293 cells; note: potency is the fitted concentration of half-maximal effect
Lassa entry inh: blocks Lassa virus binding to or entry into cells; Lassa virus pseudotype entry inhibition, cell reporter; Potency, µM (highest dose often 37.9 µM), for inactives: at the highest dose activity change, negative = inhibition, hits mostly inhibitors; 1.2% of 300,000 active; AID 540256; calls by dose curve; tested in HEK293 cells; note: potency is the fitted concentration of half-maximal effect; nearly all actives have a fitted effect of over 50% in size
HCMV antiviral: inhibitors of human cytomegalovirus; HFF cells, HCMV-luciferase reporter, 72 h; stronger effect = lower value; activity change, negative = inhibition, % at 57.5 µM; 4.5% of 410,000 active; AID 1259415; in the data active = activity change below about -60%; inconclusive = no clear call, values can overlap the other calls; inactive = above about -39%
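Compounds were evaluated in HFFs infected with an HCMV luciferase reporter virus (MOI 1 PFU/cell). Luciferase in lysates collected 72 h post infection served as the replication measure.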
* = called active by the depositor; ? = inconclusive; / = no result given; + = active, no number; [ ] = remark or other dose. Shown are actives, neighbours in structure and some others; about 7.9% of the full set was active somewhere. % is set by controls: 0 for no effect and ±100 for the full control effect.

SMILES	HCV inhibitor	FMDV antiviral	MARV entry inh	Lassa entry inh	HCMV antiviral
COc1ccc(C2(C)NC(=O)N(CC(=O)NCc3ccccc3F)C2=O)cc1 (centres undefined)	21%	2%	2%[46.1 µM]	24%	-25
CC12CCC3c4ccc(OC(=O)N(CCCl)CCCl)cc4CCC3C1CCC2O (centres undefined)	?	-30%	?	5.6µM*	9
Cc1c(C(=O)NCc2ccc(F)cc2)sc2ncnc(NCC3CCCO3)c12 (centres undefined)	/	-13%	/	/	/
O=C(Nc1ccc(Cl)c(Cl)c1)OCc1cnc(Cl)s1	11µM*	4%	-7%	17%	1
CC(C)(C)c1ccc(C(=O)Nc2ccc(S(N)(=O)=O)cc2)cc1	22µM*	-22%	2%[46.1 µM]	?	-37
Oc1cccc2ccc(Nc3ccccn3)nc12	1.1µM*	0%	?	23µM*	-103*
C=C(C)CSc1nc2sc3c(c2c(=O)n1-c1ccccc1)CCC(C)C3 (centres undefined)	/	-19%	/	3%[46.1 µM]	24
c1ccc(OCCSc2nc3ccccc3[nH]2)cc1	-9%	22%	3%	?	4
FC(F)(F)c1cccc(NC(=S)NC2CCCC2)c1	9%	-21%	?	-3%	-64*
COc1cccc(-c2nc3ccc([N+](=O)[O-])cc3o2)c1	27%	82%	?	?	-79*
Cc1ccc(NC(=S)N(CCN(C)C)Cc2cc3cccc(C)c3[nH]c2=O)cc1	?	-21%	?	1%	-20
CCOC(=O)C1=CCN(S(=O)(=O)c2ccc(F)cc2)C1c1ccc(Cl)c(Cl)c1 (centres undefined)	/	-25%	/	/	?
CCCCCCCSc1cc(OC)c(CCNC)cc1OC	?	0%	?	?	-99*
CCN1CCN(c2cc(C)c3cc(NC(=O)c4cncc(Br)c4)ccc3n2)CC1	5.6µM*	-25%	?	-25%	?
COc1cc2c(ccc3cc(OC)c(OC)c(O)c32)cc1O	?	-1%	/	/	-105*
Cc1cc2c(cc1S(=O)(=O)NCc1ccc(F)cc1)OCCN2C	/	66%	/	13%[46.1 µM]	-25
Cc1nc([N+](=O)[O-])c(Br)n1CC(=O)c1ccc(Br)cc1	?	13µM*	?	-2%	-16
COc1ccc(CN2C(=O)c3ccccc3C2c2nnnn2-c2ccc3c(c2)OCCO3)cc1 (centres undefined)	/	1%	/	/	1
COc1cc2c(cc1OC)[C@@H]1C(=O)c3ccc4c(c3O[C@@H]1CO2)C[C@H](C(C)C)O4	0.32µM*	?	7.1µM*	?	-94*
Nc1ccn(CC(=O)NCc2ccc3[nH]ccc3c2)c(=O)n1	17%	-8%	/	/	3
Oc1ccc(-c2nc(-c3ccccc3)c(-c3ccc(Br)cc3)[nH]2)cc1	/	-10%	9%[46.1 µM]	-24%[46.1 µM]	-63*
Oc1ccc2c(c1)c1ccccc1c1ncccc21	11µM*	-24%	6%	5%	13
Cc1ccc(NC(=O)Cn2ncn3c(cc4ccccc43)c2=O)cc1F	-9%	-13%	?	-14%[46.1 µM]	0
COc1ccc2cc([C@@H](C#N)C3CCCC3)ccc2c1	/	/	/	/	1
CC(C)n1c(SCC(=O)N2c3ccccc3Sc3ccccc32)nc2c1c(=O)n(C)c(=O)n2C	11µM*	/	9.2µM*	?	9
SMILES	HCV inhibitor	FMDV antiviral	MARV entry inh	Lassa entry inh	HCMV antiviral
O=C1[C@@H]2Cc3c([nH]c4ccccc34)C(c3cccc(Br)c3)N2C(=O)CN1C1CCN(Cc2ccccc2)CC1 (some centres undefined)	?	-23%	?	?	4
CC(=O)CCc1oc2c([N+](=O)[O-])cccc2c1-c1ccc(C)o1	13µM*	-26%	/	/	31
O=C(Nc1ccccc1-c1nc2ccccc2s1)c1cccnc1Cl	35µM*	-17%	-26%	-11%	-15
Cc1nn(C)cc1CN(C)C(=O)c1nn2c(c1Cl)NC(c1cccs1)CC2C(F)(F)F (centres undefined)	4%	/	1%	3%	-78*
CC(=O)c1cccc(Nc2cc(C)nc3ccc(C)cc23)c1	?	-23%	?	-6%	-8
O=C(CN1C(=O)NC(c2ccccc2)(c2ccccc2)C1=O)NCCc1ccc(F)cc1	?	-19%	?	-6%[46.1 µM]	-22
CCCCN(C)CCCNC(=O)c1cn(C)c2ccc(S(=O)(=O)N(C)C3CCCCC3)cc2c1=O	?	21%	/	/	?
CCN(CC)S(=O)(=O)c1cc(NC(=O)Cc2n[nH]c(=O)c3ccccc23)ccc1C	?	0%	?	?	?
COc1ccc(-c2c(Sc3ccccc3)c3cc(-c4ccc5c(c4)OCO5)ccc3n2C)cc1	/	-22%	/	/	2
CCc1nc2c(OCc3cccc(Cl)c3)cccn2c1N(C)C(=O)c1ccc(C)cc1	/	/	/	/	-6
CC[C@@]1(C)Cc2c(sc3c2c(=O)n(C)c2nnc(SCc4ccc5c(c4)OCO5)n32)CO1	/	/	-17%	/	/
COc1cccc(NC(=O)CSc2nc3ccc(NC(=O)c4ccco4)cc3s2)c1	/	40µM*	?	-18%[46.1 µM]	-35
CCOC(=O)Cc1c(C)nc2cc(-c3ccc(C(C)(C)C)cc3)[nH]n2c1=O	13µM*	1%	?	2%	-29
Cc1cccc(CNC(=O)c2cnn(-c3nccc(-c4ccccc4C(F)(F)F)n3)c2C)n1	/	-10%	/	/	/
O=C1[C@H]2[C@@H]3[C@@H](O)[C@H](O)CC(=NOCc4ccccc4)[C@@H]3CC[C@H]2C(=O)N1C[C@@H]1CCCO1	/	/	6%[14.2 µM]	/	/
COc1cccc(-c2nc(CS(=O)(=O)CC(=O)Nc3ccccc3Cl)c(C)o2)c1	13µM*	-20%	-28%[46.1 µM]	-4%[46.1 µM]	-24
CC(Sc1nnc(CN2CCCC2)n1Cc1ccccc1)C(=O)Nc1ccc(F)cc1Cl (centres undefined)	?	0%	?	-25%	-5
CN(CC(=O)Nc1ccccc1Br)C(=O)COc1cccc2c1OC(C)(C)C2	16%	-6%	0%	?	4
Nc1c(C(=O)Nc2ccc(C(=O)O)cc2)sc2nc3c(cc12)CCCC3	/	16µM*	25%[46.1 µM]	?	27
CCOC(=O)Cn1c(=O)cc(-c2ccccc2)c2c(C)nn(C)c21	/	-8%	/	-21%[46.1 µM]	8
COc1ccc(NC(=O)c2cccc(N3C(=O)C4C5CCC(C5)C4C3=O)c2)cc1 (centres undefined)	-12%	?	-19%	-15%	-13
COc1ccc(OC(C)C(=O)Nc2ccc([N+](=O)[O-])cc2)cc1 (centres undefined)	1%	?	-29%[46.1 µM]	?	-7
